We go through 15 sequences from the OligoGym collection.
Further: reference of the scale not given here.

The target in the first assay is MARCH9. The assay is described as follows: pooled miR-30 sensor sort-seq; sequence = guide strand. The conditions noted are these: shRNA.
TAATTTAGGACCTTCCACTGCT showed a sensor-assay potency score (higher = more potent) of 0.933. The sequence TTGTCCAGCTGGTACCTCCAGC returned a sensor-assay potency score (higher = more potent) of -0.754. The sequence TATGGCAGCAATCTGGACCTTC returned a sensor-assay potency score (higher = more potent) of -0.025.

Another assay addresses MAST4. The assay is described as above. The conditions noted are these: shRNA.
On to TTGGCCTTCAGCTTGTCGCGGT, for which the sensor-assay potency score (higher = more potent) stood at 0.119. TTTGCTTTTCACCAACAGCGGA showed a sensor-assay potency score (higher = more potent) of -0.849.

Turning to TAGGTAGTAAAATTCTTCCGGA, the sensor-assay potency score (higher = more potent) worked out at 0.168. Sequence TTGCTTTTCACCAACAGCGGAC returned a sensor-assay potency score (higher = more potent) of -0.756. Consider TTCACATCGGAGAAGCTCCTTG, for which the sensor-assay potency score (higher = more potent) was -0.392. In turn, TTGCCTATTAAGCTTTTCCGGT had a sensor-assay potency score (higher = more potent) of -0.995. As to TATACTTCAGTGATTTTCCAGG, the sensor-assay potency score (higher = more potent) was -0.751.

Sequence TTTGTCCACAGAGTCTTCCTTC gave a sensor-assay potency score (higher = more potent) of 0.0254. As for TTGCTAATCAATTTAATCGTTT, the sensor-assay potency score (higher = more potent) is -0.519. Sequence TAACTGATGCAACTTCTCCTGG registered a sensor-assay potency score (higher = more potent) of -0.165. Take TTCTGTGCTTTCTAATCGCTGC: the sensor-assay potency score (higher = more potent) was 0.164. The same measure, in the same setting: then TTTCTTTCGGAGGTAATCGATG, with -1.18.
